Results on 14 molecules are retold here after PubChem BioAssay (EPA / NIEHS).

Assay [1] in a line: CCTE_Mundy_HCI_hNP1_Casp3_7: CCTE's Caspase-Glo 3/7 Assay in human neuroprogenitor cells for Apoptosis, Mundy Lab (AID 2284240). Put shortly: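 Apoptosis is scored by activated caspase-3/7 luminescence in WA09-derived neural progenitor cells, measured 26.5 h after chemical dosing. Values represent gain of signal relative to DMSO vehicle.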
Assay [2] can be described thus: CCTE_Mundy_HCI_hNP1_CellTiter: CCTE's Cell Titer-Glo 2 Assay in human neuroprogenitor cells for Viability, Mundy Lab (AID 2284241; active = hit-call score of the fitted dose curve at least 0.9, where 1 is the maximum;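 as to AC50: a hit is a drop in ATP luminescence versus DMSO meaning reduced viability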). On the procedure: CCTE_Mundy_HCI_hNP1_CellTiter is a multiplexed, cell-based-readout assay that uses neural stem cells derived from a neuroepithelial cell lineage of WA09 embryonic cells with measurements taken at […] after chemical dosing in a microplate: 96-well plate.CCTE_Mundy_HCI_hNP1_CellTiter is one component of the CCTE_Mundy_HCI_hNP1_CellTiter assay. It measures cell viability related to ATP content using Luminescent Reporter.Data from the assay component CCTE_Mundy_HCI_hNP1_CellTiter was analyzed at the endpoint CCTE_Mundy_HCI_hNP1_CellTiter in the positive analysis fitting direction relative to DMSO as the negative control and baseline of activity. Using a type of viability reporter, loss -of-signal activity can be used to understand viability effects.
Human neural progenitor cells (hNP1) were obtained as cryopreserved cells from ArunA Biomedical, Athens Georgia. Cells are plated on pre-coated poly-L-ornithine/laminin clear bottom and opaque 96 well plates (day 0). Plates are placed in a 37 °C, 5% CO2 incubator for 40 to 44 hours at which time plates are removed from the incubator and 10 uL of a freshly made chemical solution is added to each well. Cell viability was based on number of cells per field or determined in sister plates using the CellTiter-Glo luminescent assay (Promega) which measures the amount of ATP present in each well. Twenty-four hours after chemical treatment, 50ul of CellTiter-Glo assay buffer was added to each well and the plate incubated for 30min at room temperature. Luminescence was then recorded in each well using a FLUOstar Optima plate reader (BMG LABTECH, Cary, NC).
Background: In ATP-based viability assays light output follows the ATP content of the culture.

Assay [3] in a line: CCTE_Mundy_HCI_Cortical_Synap_Neur_Matur_NeuronCount: CCTE's Synaptogenesis and Neurite Maturation Assay in rat cortical cells for Neuron Count, Mundy Lab (AID 2284242; active = hit-call score of the fitted dose curve at least 0.9, where 1 is the maximum;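 as to AC50: hits reduce neuron count versus DMSO baseline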). The gist of the method: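 Measured at DIV 12: fluorescently labelled neurons (Hoechst nuclei, MAP2) in rat primary cortical cultures, counted by high-content imaging. AraC suppressed glia from DIV 5; DMSO served as negative control.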

Read-out in assay [4]: Collagen III, COL3A1 (gene 1281)
Nature of the assay: BSK_MyoF_CollagenIII: BioMAP Diversity Plus: MyoF Assay for Collagen III Biomarker Activity (AID 2284239). The conditions noted are these: primary human lung fibroblasts. Put shortly:
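Human lung fibroblasts were dosed with chemicals and, 24 hours later, collagen III was measured by ELISA. Activity was fitted in the positive direction against the DMSO negative-control baseline.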

Read-out in assay [5]: Interleukin 17F (IL17F), IL17F (gene 112744)
Description: BSK_BT_xIL17F: BioMAP Diversity Plus: BT Assay for Interleukin 17F (IL17F) Biomarker Activity (AID 2284243). The conditions noted are these: primary human B cells with PBMC. The gist of the method:
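B cell/PBMC co-culture (human primary), 24 h compound exposure; sIL-17F by Luminex xMAP; gain-of-signal fit vs DMSO baseline.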

Read-out in assay [6]: Actin alpha 1 (ACTA1), ACTA1 (gene 58)
Nature of the assay: BSK_MyoF_ACTA1: BioMAP Diversity Plus: MyoF Assay for Actin alpha 1 (ACTA1) Biomarker Activity (AID 2284244). The conditions noted are these: primary human lung fibroblasts. The gist of the method:
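MyoF fibroblast system (human lung); a-SMA quantified via ELISA at 24 h; DMSO-normalised, gain-of-signal endpoint.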

Read-out in assay [7]: Interleukin 2 (IL2), IL2 (gene 3558)
Description: BSK_BT_xIL2: BioMAP Diversity Plus: BT Assay for Interleukin 2 (IL2) Biomarker Activity (AID 2284245). The note with it: primary human B cells with PBMC. The gist of the method: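 Co-cultures of primary human B cells and PBMC are treated with chemical and sampled at 24 h. IL-2 secretion is quantified by Luminex xMAP, with DMSO-treated wells as baseline.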

Read-out in assay [8]: Basic fibroblast growth factor (bFGF), FGF2 (gene 2247)
Description: BSK_MyoF_bFGF: BioMAP Diversity Plus: MyoF Assay for Basic fibroblast growth factor (bFGF) Biomarker Activity (AID 2284246). The note with it: primary human lung fibroblasts. The gist of the method: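 Fibroblasts from human lung, 24 h dosing. bFGF by ELISA; gain of signal over DMSO.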

Read-out in assay [9]: Collagen IV, COL4A1 (gene 1282)
Description: BSK_MyoF_CollagenIV: BioMAP Diversity Plus: MyoF Assay for Collagen IV Biomarker Activity (AID 2284247). The note with it: primary human lung fibroblasts. Put shortly: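 Lung fibroblasts (human primary) treated with chemicals were assayed after 24 h for Collagen IV using an ELISA, with DMSO serving as negative control and baseline for a positive-direction fit.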

Read-out in assay [10]: Monokine induced gamma interferon (MIG), CXCL9 (gene 4283)
Nature of the assay: BSK_KF3CT_MIG: BioMAP Diversity Plus: KF3CT Assay for Monokine induced gamma interferon (MIG) Biomarker Activity (AID 2284248). The conditions noted are these: primary human keratinocytes with fibroblasts. Put shortly:
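Human keratinocyte plus foreskin fibroblast primary co-culture dosed with test chemical for 24 h; MIG level measured by ELISA and fitted in the positive direction against DMSO as baseline.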

The structures appear in SMILES notation. “And” between values parts separate entries of the source, which are not always exact repeats. Identical values can stand only once. Results filed as inconclusive are left out. The source made the active and inactive calls. The calls were made as follows, unless noted: active = hit-call score of the fitted dose curve at least 0.9, where 1 is the maximum; inactive = score below 0.9.

Regarding `CO/C=C(/C(=O)OC)c1ccccc1COc1cccc(C(F)(F)F)n1`, the half-maximal activity concentration (AC50) in assay [1] was 21.7 µM (active); in [2], 81.5 µM (active); in assay [3] it was 0.935 µM (active).

As to `Sc1ccccc1`, the result in [4], in assay [5], in assay [6], in assay [7], in [8] and in assay [9] was inactive.

On to `O=S(=O)(O)C(F)(F)C(F)(F)C(F)(F)C(F)(F)F`, for which the result in assay [4], in assay [1], in assay [2], in [5], in [6] and in assay [7] was inactive. The result in [8], in [9] and in assay [10] was inactive.

With `O=C(O)C(F)(F)C(F)(F)C(F)(F)C(F)(F)C(F)(F)C(F)(F)C(F)(F)C(F)(F)C(F)(F)F`, the AC50 was 26.2 µM (active) and 19.1 µM (active) in assay [4]; 45.3 µM (active) and 23.6 µM (active) in [6]; 56.9 µM (active) and 55.4 µM (active) in assay [8]; 7.07 µM (active) and 7.44 µM (active) in assay [9]; 50.1 µM (active) and 45.2 µM (active) in [10]. For the same molecule, the call in [1], in assay [2], in assay [5] and in assay [7] was inactive.

For `NS(=O)(=O)C(F)(F)C(F)(F)C(F)(F)C(F)(F)C(F)(F)C(F)(F)C(F)(F)C(F)(F)F`, the concentration at half-maximal activity (AC50) in [4] is 26.2 µM (active) and 28.7 µM (active); in assay [5] it was 35.5 µM (active) and 45.9 µM (active); in assay [6], 10.9 µM (active) and 12 µM (active); in assay [8], 45.6 µM (active) and 45.4 µM (active); in assay [9], 7.27 µM (active) and 7.31 µM (active); in assay [10] it was 27.9 µM (active) and 51.6 µM (active). Also, the result in assay [1] and in assay [7] was inactive.

With `C=CC(N)=O`, the call in assay [1], in assay [2] and in assay [3] was inactive.

Turning to `O=S(=O)(O)C(F)(F)C(F)(F)C(F)(F)C(F)(F)C(F)(F)C(F)(F)F`, the outcome in assay [4], in assay [1], in assay [2], in assay [5], in assay [6] and in [7] was inactive. The outcome in assay [8], in [9] and in [10] was inactive.

Regarding `ClC1=C(Cl)[C@]2(Cl)[C@@H]3[C@@H]4C[C@@H]([C@H]5O[C@@H]45)[C@@H]3[C@@]1(Cl)C2(Cl)Cl`, the AC50 is 15 µM (active) in assay [1] and 25 µM (active) in assay [3].

Turning to `COc1ccc(O)c(C(C)(C)C)c1`, the result in assay [1], in assay [2], in [3] and in assay [10] was inactive.

For the molecule `O=C(O)C(F)(F)C(F)(F)C(F)(F)C(F)(F)C(F)(F)F`, the result in assay [4], in [5], in assay [6], in [7], in assay [8] and in [9] was inactive. Also, the result in [10] was inactive.

With `O=C(O)C(F)(F)C(F)(F)C(F)(F)C(F)(F)C(F)(F)C(F)(F)C(F)(F)C(F)(F)F`, the AC50 was 46.8 µM (active) and 47.6 µM (active) in [4]; 30 µM (active) and 40.3 µM (active) in assay [6]; 18.9 µM (active) and 13.9 µM (active) in [9]. In addition, the outcome in assay [5], in [7], in assay [8] and in assay [10] was inactive.

Turning to `Oc1c(Cl)c(Cl)c(Cl)c(Cl)c1Cl`, the concentration at half-maximal activity (AC50) is 4.07 µM (active) in assay [4], 10.3 µM (active) in [6], 33.5 µM (active) in [8] and 30.6 µM (active) in assay [9]. Also, the result in assay [5] and in [7] was inactive.

For the molecule `CCOP(=S)(OCC)SCSC(C)(C)C`, the result in assay [1] and in assay [2] was inactive. In addition, in assay [3], the AC50 is 9.92 µM (active) and 25.5 µM (active).

As for `ClC1=C(Cl)[C@]2(Cl)[C@@H]3[C@@H](Cl)[C@H]4O[C@H]4[C@@H]3C1(Cl)C2(Cl)Cl`, the values for the concentration at half-maximal activity (AC50) in [1], in [2] and in [3] were 30.3 µM (active), 35.9 µM (active) and 7.22 µM (active), respectively.

As usually defined, the AC50 is the concentration giving half of the maximal activity seen.
